# According to PubChem BioAssay AID1159580 (chemical genetic matrix, 2015):
# Hit rate of the full screen: of about 5,500 compounds, about 2,000 (36%) were called active. Inconclusive results (about 18%) are left out. Some of the results follow. Values without a mark were called inactive. No stated cut-off is given here; in the data, active means normalized growth mostly below about 0.91 (no sharp cut-off); inconclusive means no clear call, values can overlap the other calls; inactive means mostly above about 0.92.
# Assay: chemical genetic growth profiling, strain panel (AID 1159580);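 further: tested at 20 µM; growth read once vehicle control cultures reached saturation at 30 °C; 1 = growth at the plate median or of vehicle wells; lower values mean less growth of the strain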
# Conditions: S. cerevisiae deletion strains, growth OD
# [1] = locus YBR229C, strain ROT2, active compounds read low
# [2] = locus YDL101C, strain DUN1, active compounds read low
# [3] = locus YDL134C, strain PPH21, active compounds read low
# [4] = locus YDR150W, strain NUM1, active compounds read low
# [5] = locus YEL061C, strain CIN8, active compounds read low
# [6] = locus YGR078C, strain PAC10, active compounds read low
# [7] = locus YHR030C, strain SLT2, active compounds read low
# [8] = locus YHR087W, strain rtc3, active compounds read low
# [9] = locus YJR043C, strain POL32, active compounds read low
# [10] = locus YJR075W, strain HOC1, active compounds read low
# [11] = locus YLR039C, strain RIC1, active compounds read low
# [12] = locus YLR058C, strain SHM2 (second series), active compounds read low
# [13] = locus YLR085C, strain ARP6, active compounds read low
# [14] = locus YLR262C, strain YPT6, active compounds read low
# [15] = locus YML094W, strain GIM5, active compounds read low
# [16] = locus YMR219W, strain ESC1, active compounds read low
# [17] = locus YMR263W, strain SAP30, active compounds read low
# [18] = locus YNL153C, strain GIM3, active compounds read low
# [19] = locus YNL298W, strain CLA4 (second series), active compounds read low
# [20] = locus YNL322C, strain KRE1, active compounds read low
# [21] = locus YNR030W, strain Alg12, active compounds read low
# [22] = locus YPL055C, strain LGE1, active compounds read low
# [23] = locus YPL241C, strain CIN2, active compounds read low
# [24] = locus YPR135W, strain CTF4, active compounds read low
compound,measurement,setting,value
c1ccc(-c2cc3c(ccc4nonc43)nn2)cc1,normalized growth,[1],0.957
same,normalized growth,[2],0.933
same,normalized growth,[3],0.991
same,normalized growth,[4],0.922
same,normalized growth,[5],0.947
same,normalized growth,[6],0.973
same,normalized growth,[7],0.604 (active)
same,normalized growth,[8],0.971
same,normalized growth,[9],0.76 (active)
same,normalized growth,[10],0.97
same,normalized growth,[11],0.96
same,normalized growth,[12],0.977
same,normalized growth,[13],0.878
same,normalized growth,[14],0.988
same,normalized growth,[15],0.935
same,normalized growth,[16],0.981
same,normalized growth,[17],0.923
same,normalized growth,[18],0.955
same,normalized growth,[19],0.945
same,normalized growth,[20],0.988
same,normalized growth,[21],0.905
same,normalized growth,"locus YOL006C, strain TOP1, active compounds read low",0.734
same,normalized growth,[22],0.82 (active)
same,normalized growth,[23],0.89
same,normalized growth,[24],0.764
c1ccc(-c2cc3c(nn2)CCc2nonc2-3)cc1,normalized growth,"locus YAL013W, strain DEP1, active compounds read low",0.979
same,normalized growth,[1],0.984
same,normalized growth,[2],0.992
same,normalized growth,[3],0.985
same,normalized growth,[4],1.01
same,normalized growth,[5],0.985
same,normalized growth,[6],0.992
same,normalized growth,[7],0.784
same,normalized growth,[8],1.01
same,normalized growth,"locus YJL187C, strain SWE1, active compounds read low",0.975
same,normalized growth,[9],0.984
same,normalized growth,[10],0.966
same,normalized growth,[11],1.04
same,normalized growth,[12],0.978
same,normalized growth,[13],0.886
same,normalized growth,[14],1.02
same,normalized growth,[15],1.04
same,normalized growth,[16],0.985
same,normalized growth,[17],0.958
same,normalized growth,[18],0.99
same,normalized growth,[19],0.965
same,normalized growth,[20],0.987
same,normalized growth,[21],0.986
same,normalized growth,[22],1.09
same,normalized growth,[23],0.988
same,normalized growth,[24],0.988
